This is an account of results in PubChem BioAssay (NCI).

About 83,000 compounds went through this panel and 20% of them were active in at least one assay; those are over-represented in the sample as a whole.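 Testing used 96-well plates and a 48-hour single-concentration exposure. Example: -40 means 40% of the starting cells died.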 Values without a mark were called inactive. The source made the active and inactive calls. How the source made its calls: active means growth percent below 10; inactive means the rest.

Test systems include NCI-H23 lung; NCI-H226 lung; NCI-H322M lung; HOP-62 NSCLC; NCI-H460 lung; HOP-92 NSCLC; A549/ATCC NSCLC; 786-0 renal; COLO 205 colon.
What all share (assay): NCI-60 one-dose screen, 48 h (100 = growth as untreated, 0 = no growth, -100 = all killed)
Settings in all cases: 10 µM unless noted

As for `O=C1/C=C/[C@@H](O)[C@@H]2C[C@@H](O)C[C@H]2/C=C/CCC[C@H](CO)O1`, the growth is 13.5% with NCI-H23 lung; -63.4% (active) in the assay on NCI-H226 lung; 41.7% with NCI-H322M lung; 43.6% in the assay with HOP-62 NSCLC; 45.1% in the assay on NCI-H460 lung; 58.3% in the assay on HOP-92 NSCLC. Moreover, the growth in the assay with A549/ATCC NSCLC is 31.3%; in the assay with 786-0 renal, -59.6% (active); in the assay on COLO 205 colon, -71.6% (active).

For `Cn1cc(NC(=O)Nc2cc(C(=O)O)n(C)c2)cc1C(=O)O`, the growth in the assay on NCI-H23 lung was 109%; in the assay on NCI-H226 lung, 82.1%; in the assay with NCI-H322M lung, 100%; in the assay with HOP-62 NSCLC it was 94.3%; in the assay with NCI-H460 lung, 120%; in the assay on HOP-92 NSCLC, 119%. The growth with A549/ATCC NSCLC was 102%; in the assay on 786-0 renal, 109%; in the assay on COLO 205 colon it was 113%.

With `Nc1nc2c(c(=O)[nH]1)C1(C(=O)Nc3ccccc31)c1c(nc(N)[nH]c1=O)N2`, the growth in the assay on NCI-H23 lung was 106%; in the assay on NCI-H226 lung it was 91.5%; in the assay with NCI-H322M lung it was 98.1%; with HOP-62 NSCLC it was 101%; with NCI-H460 lung it was 104%; in the assay on HOP-92 NSCLC it was 96.2%. The results for the growth with A549/ATCC NSCLC, in the assay with 786-0 renal and in the assay on COLO 205 colon were 112%, 108% and 102%, respectively.

For the molecule `COc1ccc2c3c(ccc2c1)C(=O)/C(=C\O)CC3`, the growth with NCI-H23 lung was 96.7%; in the assay on NCI-H226 lung, 106%; with NCI-H322M lung, 110%; with HOP-62 NSCLC it was 114%; in the assay with NCI-H460 lung, 102%; in the assay with HOP-92 NSCLC, 96.4%. Moreover, the values for the growth in the assay with A549/ATCC NSCLC, with 786-0 renal and with COLO 205 colon were 109%, 103% and 105%, respectively.

With `COc1ccc(-c2cc(-c3cccnc3)nc3sc(C(=O)Nc4ccccc4)c(N)c23)cc1OC`, the growth was 87.8% in the assay on NCI-H23 lung; 77.2% in the assay on NCI-H226 lung; 79.3% in the assay with NCI-H322M lung; 84.3% with HOP-62 NSCLC; 44.3% with NCI-H460 lung; 24.9% in the assay on HOP-92 NSCLC. The results for the growth with A549/ATCC NSCLC, with 786-0 renal and with COLO 205 colon were 74.2%, 63.9% and 72.6%, respectively.

Turning to `CCCCNCCCN(CCCC)CCCNCCCC`, the growth with NCI-H23 lung was 104%; in the assay on NCI-H226 lung it was 97.3%; with NCI-H322M lung, 99.5%; in the assay on HOP-62 NSCLC, 94.9%; with NCI-H460 lung it was 101%; in the assay with HOP-92 NSCLC, 41.5%. Also, the results for the growth in the assay with A549/ATCC NSCLC, in the assay on 786-0 renal and with COLO 205 colon were 95.4%, 103% and 100%, respectively.

Take `O=C(Oc1cccc2ccccc12)c1ccccc1C(=O)c1ccccc1`: the growth in the assay on NCI-H23 lung is 93%; in the assay on NCI-H226 lung, 105%; with NCI-H322M lung, 101%; with HOP-62 NSCLC, 101%; in the assay on NCI-H460 lung, 93.2%; in the assay with HOP-92 NSCLC it was 54.5%. Moreover, the growth was 88.3% in the assay on A549/ATCC NSCLC, 103% in the assay with 786-0 renal and 112% in the assay with COLO 205 colon.

Regarding `COc1cc(NC(C)CCCN)c2nc(C)ccc2c1Oc1ccc(F)cc1` (stereo unspecified), the growth in the assay with NCI-H23 lung is 84.8%; in the assay with NCI-H226 lung, 84.9%; in the assay on NCI-H322M lung, 37.4%; with HOP-62 NSCLC, 85.8%; with NCI-H460 lung, 73.8%; in the assay with HOP-92 NSCLC, 50.3%. Besides, the values for the growth with A549/ATCC NSCLC, in the assay on 786-0 renal and with COLO 205 colon were 90%, 65.9% and -45.1% (active), respectively.

Take `O=C(c1ccccc1)C(CN1CCCCC1)c1ccccc1` (stereo unspecified): the growth in the assay with NCI-H23 lung was 91.4%; in the assay with NCI-H226 lung it was 91.6%; with NCI-H322M lung, 88.3%; in the assay on HOP-62 NSCLC it was 68.2%; in the assay with NCI-H460 lung, 68.7%; in the assay on HOP-92 NSCLC, -12.2% (active). Moreover, the growth with A549/ATCC NSCLC was 79.9%; in the assay with 786-0 renal it was 1.38% (active); in the assay on COLO 205 colon it was 10.1%.
